# PTK2B oligo ant = antagonists of Pyk2 self-association, primary screen, Q293 cells, FERM NanoBiT luminescence, HTS; hit rate 0.83% among 99,000; active compounds read low; z-score (the deposit names both 25 µM and 10 µM); Protein-tyrosine kinase 2-beta (Homo sapiens), Q14289;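 active = Z-score of -3 or lower, scaled per plate to the spread of control and sample wells; inactive = z-score above -3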;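 also: negative z-score means lost luminescence so less FERM oligomerization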
# CYP2C19 inhib = blockers of cytochrome P450 2C19 activity – biochemical, luminescence, ADME assay, primary screen. CYP2C19 Supersomes, luciferin-H EGE luminescence, 30 min. P33261. hit rate 21% among 96,000. inhibition, % at 5 µM;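 active = CYP2C19 inhibition above a set limit at 5 µM in the primary screen, cut at about 50% in these data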;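 also: plate controls were negative control wells for no effect and 2.5 mM tranylcypromine positive control for full effect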
# Target sequence (P33261 whole entry, looked up): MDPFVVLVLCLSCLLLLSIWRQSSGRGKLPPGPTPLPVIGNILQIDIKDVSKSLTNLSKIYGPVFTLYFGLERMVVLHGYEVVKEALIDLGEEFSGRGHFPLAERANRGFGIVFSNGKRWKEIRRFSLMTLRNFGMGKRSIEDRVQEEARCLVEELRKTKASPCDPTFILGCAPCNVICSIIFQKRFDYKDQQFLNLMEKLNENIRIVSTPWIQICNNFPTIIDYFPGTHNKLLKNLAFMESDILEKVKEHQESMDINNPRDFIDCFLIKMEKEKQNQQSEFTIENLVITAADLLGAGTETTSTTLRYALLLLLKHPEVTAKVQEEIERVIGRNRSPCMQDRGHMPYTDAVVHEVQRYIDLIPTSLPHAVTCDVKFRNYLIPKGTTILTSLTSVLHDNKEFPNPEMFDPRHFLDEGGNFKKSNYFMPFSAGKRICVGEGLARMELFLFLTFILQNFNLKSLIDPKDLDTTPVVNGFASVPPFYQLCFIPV
# CYP2C9 inh = blockers of cytochrome P450 2C9 activity – biochemical, luminescence, ADME assay, primary screen; inhibition, % at 5 µM; CYP2C9 Supersomes, luciferin-H conversion; hit rate 20% among 96,000;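 active = blocking of liver enzyme CYP2C9 beyond about 50% at 5 µM, limit read from the data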
# CYP2C9 act = human CYP2C9 activators, primary screen, biochemical, luminescence; Cytochrome P450 2C9 (Homo sapiens), P11712; recombinant CYP2C9, luciferin-H conversion; active compounds read high; factor 1 = untreated enzyme, 0 = blocked; activation factor at 5 µM; hit rate 1.4% among 96,000;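 active = activation factor of 2 or more for CYP2C9 at a 5 µM dose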;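 also: 0 = sulfaphenazole-blocked wells and 1 = vehicle-only wells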
# CYP2C19 activ = human CYP2C19 activators, primary screen, biochemical, luminescence | Cytochrome P450 2C19 (Homo sapiens), P33261 | recombinant CYP2C19, luciferin-H EGE luminescence; active compounds read high; 0 = fully inhibited enzyme, 1 = untreated enzyme | activation factor at 5 µM | 96,000 tested, under 10 active;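 active = activation factor of at least 2 at 5 µM in the primary screen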;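 also: 0 = wells with 2.5 mM tranylcypromine and 1 = vehicle-only wells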
# * hit, by the source's call; . = no result shown. The list is not random: actives were taken first. Their share in the collection is about 28%.
SMILES,PTK2B oligo ant,CYP2C19 inhib,CYP2C9 inh,CYP2C9 act,CYP2C19 activ
Cc1ccc(C(=O)CSc2n[nH]c(-c3ccco3)n2)cc1C,-0.17,24,36,0.6,0.8
CCOC(=O)Cc1c(C)nc2c(-c3ccc(Cl)cc3)c[nH]n2c1=O,-0.79,7,67*,0.3,0.9
CC(C)NC(=O)NC(=O)COC(=O)c1ccccc1Oc1ccccc1,-0.91,46,47,0.5,0.5
Cc1cc(NC(=O)C2CCC2)n(-c2ccccn2)n1,0.28,38,-195,3*,0.6
O=C(CC(SCc1ccco1)c1ccc(O)cc1)c1cccs1 (stereo not drawn),0.83,79*,98*,0,0.2
COC(=O)C1=CNC=C(C(=O)OC)C1c1cccc(OC)c1,-2.1,86*,79*,0.2,0.1
CN1CCN(c2nc3nonc3nc2N2CCN(C)CC2)CC1,0.81,5,8,0.9,0.9
CCCCC(=O)Nc1nnc(C)s1,0.69,-4,-16,1.2,1
CCOC(=O)C1CCCN(Cc2ccccc2F)C1 (stereo not drawn),-0.1,75*,-18,1.2,0.3
CSc1n[nH]c(NCc2ccccc2)n1,0.35,7,6,0.9,0.9
O=C(COC(=O)C1(c2ccccc2)CC1)N1CCN(c2ccc(F)cc2)CC1,0.93,77*,-6,1.1,0.2
N#CCCCSc1nnnn1-c1cccc(Cl)c1,-0.02,80*,-13,1.1,0.2
COc1ccc(C2C(C(=O)NCc3cccnc3)c3ccccc3C(=O)N2C)cc1OC (stereo not drawn),0.36,-14,70*,0.3,1.1
CC(C)c1ccc(S(=O)(=O)N2CCN(CC(=O)Nc3ccc4c(c3)OCO4)CC2)cc1,0.35,12,19,0.8,0.9
COC(=O)[C@H](Cc1ccccc1)NC(=O)NCc1cccs1,-0.02,63*,20,0.8,0.4
CC(C)n1c(Nn2cnnc2)nc2ccccc21,0.99,-1,10,0.9,1
CCN(CC)c1ccc(NC(=O)CN2CCN(S(=O)(=O)c3cc(Cl)ccc3OC)CC2)cc1,-0.93,72*,-28,1.3,0.3
COc1ccc2nc(N3CCCC3)[nH]c2c1,1.6,7,2,1,0.9
O/N=C/c1cc(Cl)ccc1OCc1cccc2ccccc12,.,53*,76*,0.2,0.5
CCCCn1c(SCC(=O)N2CCOCC2)nnc1-c1cccs1,-0.38,13,62*,0.4,0.9
COc1cc(C2Nc3cccc4cccc(c34)N2)cc(OC)c1O,-1.3,.,.,.,.
COC(=O)C1C(=O)C2=C(CC1C)NC(=O)CC2c1ccccc1 (stereo not drawn),-0.87,25,29,0.7,0.8
Cc1ccc(NCCc2ccc(C)nc2)cc1,1.1,96*,22,0.8,0
COC(=O)c1c(-c2ccccc2)csc1NC(=O)CSc1ncnc2sc(C)c(C)c12,-0.32,16,71*,0.3,0.8
C=CCN1C(=O)C(O)(CC(=O)c2c(C)n[nH]c2C)c2cc(Br)ccc21 (stereo not drawn),0.3,49,10,0.9,0.5
SMILES,PTK2B oligo ant,CYP2C19 inhib,CYP2C9 inh,CYP2C9 act,CYP2C19 activ
C=C(C)Cn1c(SCC(=O)O)nnc1-c1ccccc1,0.29,-1,15,0.9,1
S=C1NC(c2ccccc2)N2C(=S)NC(c3ccccc3)N12 (stereo not drawn),0.07,94*,78*,0.2,0.1
CC(=O)N1CCc2[nH]c3ccccc3c2C1,0.27,33,13,0.9,0.7
COc1ccc(-c2ccc(S(=O)(=O)N3CCOCC3)cc2)cc1,-0.98,42,-5,1.1,0.6
CCCS(=O)(=O)N1CCC(C(=O)N2CCc3ccccc3C2)CC1,-0.06,34,0,1,0.7
O=C(Cn1ncc2c(=O)oc3ccccc3c21)Nc1nc2ccccc2s1,.,12,51*,0.5,0.9
CCN(CC)S(=O)(=O)c1ccc(C(=O)N2CCN=C2SC)cc1,.,14,7,0.9,0.9
N#C/C(=C(/O)COC(=O)Cc1c[nH]c2ccccc12)c1nc2ccccc2[nH]1,-0.51,10,82*,0.2,0.9
CC1Cn2c(nc3c2c(=O)[nH]c(=O)n3C)O1 (stereo not drawn),0.06,4,25,0.7,1
O=C(O)CN1C(=O)SC(Nc2ccc(Cl)cc2)C1=O (stereo not drawn),-0.25,16,0,1,0.8
CC(=O)c1ccc(OCC(O)COc2ccc(C(C)=O)cc2)cc1,2.1,13,42,0.6,0.9
COc1cc(C(=O)NCc2nnc(SCC(=O)Nc3cc(C)cc(C)c3)o2)cc(OC)c1OC,-0.13,-13,-10,1.1,1.1
O=C(Nc1ccc(Cl)cn1)c1ccc(COCC(F)(F)C(F)F)o1,1.1,72*,22,0.8,0.3
CC1=C(C(=O)OCCOc2ccccc2)C(c2ccc(C)o2)C2=C(CC(C)(C)CC2=O)N1 (stereo not drawn),-1.6,78*,82*,0.2,0.2
Clc1ccc(CNc2nc(N3CCOCC3)nc(N3CCOCC3)n2)cc1,-0.21,77*,75*,0.2,0.2
Nn1c(SCC(=O)Nc2ccc3c(c2)OCO3)nnc1-c1ccc(Cl)cc1,0.46,-13,4,1,1.1
C=CCn1c(SCCCC)nc(O)cc1=O,.,9,2,1,0.9
COc1cc(C2C(C#N)=C(N)OC3=C2C(=O)CC(C)(C)C3)ccc1OC(=O)N1CCOCC1 (stereo not drawn),1.1,12,54*,0.5,0.9
O=C(Nc1cc(C(F)(F)F)ccc1N1CCOCC1)c1cccs1,-0.48,59*,15,0.9,0.4
COc1cc(C(=O)N2CCCN(c3nc4cc(C)ccc4cc3C#N)CC2)cc(OC)c1OC,.,22,22,0.8,0.8
COC(=O)CSc1nsc(SCC(=O)OC)c1C#N,0.24,54*,23,0.8,0.5
Cc1ccc(-n2nnnc2-c2cnoc2-c2cccc(F)c2)cc1,-0.8,.,.,.,.
O=C(c1cc(-c2ccncc2)nc2ccc(Br)cc12)N1CCN(c2ccccn2)CC1,-0.47,79*,98*,0,0.2
CCSc1nc(C)c(C(C)=O)cc1C#N,0.28,26,10,0.9,0.7
C=CCn1c(SC(CCO)C(=O)NCc2ccco2)nc2sc3c(c2c1=O)CCC3 (stereo not drawn),-0.55,13,56*,0.4,0.9

# High-throughput results as filed in PubChem BioAssay.
